Measured values as given in publication PMC7862700, “An all-to-all approach to the identification of sequence-specific readers for epigenetic DNA modifications on cytosine”.

Columns and labels:
Experiment in all cases: DAPPL (digital affinity profiling via proximity ligation, sequencing); 10 mM Tris-HCl pH 7.5, 50 mM NaCl, 1 mM DTT, 4% glycerol, room temperature, 30 min; GST-TFs on glutathione beads, 16-mer random dsDNA library, 0.1% formaldehyde crosslink after washing; high values mean tight binding
Conditions in all cases: protein: recombinant; tags: N-terminal GST; dsDNA, one strand shown
FLI1 = molecular target: T1, FLI1 (Homo sapiens, UniProt Q01543 1-452)
T1 sequence: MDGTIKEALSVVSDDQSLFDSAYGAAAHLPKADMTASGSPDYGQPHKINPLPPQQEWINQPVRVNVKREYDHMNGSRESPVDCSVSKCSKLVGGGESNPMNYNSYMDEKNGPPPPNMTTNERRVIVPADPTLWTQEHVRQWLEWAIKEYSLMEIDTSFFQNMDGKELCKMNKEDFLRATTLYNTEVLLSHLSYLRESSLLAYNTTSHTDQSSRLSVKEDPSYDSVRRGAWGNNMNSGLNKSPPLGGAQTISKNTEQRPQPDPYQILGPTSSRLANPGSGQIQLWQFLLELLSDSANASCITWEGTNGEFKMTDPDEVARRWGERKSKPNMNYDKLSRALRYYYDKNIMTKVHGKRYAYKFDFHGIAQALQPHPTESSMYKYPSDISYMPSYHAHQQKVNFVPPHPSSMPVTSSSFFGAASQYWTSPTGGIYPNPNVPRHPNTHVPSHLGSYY
Method in brief: (§1)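 After expression in yeast as GST fusions, human transcription factors were bound to glutathione beads, DNA-barcoded and mixed with a tag-only sample. The pools were incubated with 200 nmole of a 16-mer random double-stranded DNA library in Tris/NaCl/DTT/glycerol buffer (30 min, room temperature), washed and crosslinked with 0.1% formaldehyde. Proximity ligation with BsaI/T4 ligase ran for 1 h at 37 °C, before PCR amplification and sequencing on an Illumina NextSeq500. Binding signal is a hexamer's read frequency for a factor divided by its frequency for the tag-only sample.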

ELK1 = molecular target: T2, ELK1 (Homo sapiens, UniProt P19419 1-428)
T2 sequence: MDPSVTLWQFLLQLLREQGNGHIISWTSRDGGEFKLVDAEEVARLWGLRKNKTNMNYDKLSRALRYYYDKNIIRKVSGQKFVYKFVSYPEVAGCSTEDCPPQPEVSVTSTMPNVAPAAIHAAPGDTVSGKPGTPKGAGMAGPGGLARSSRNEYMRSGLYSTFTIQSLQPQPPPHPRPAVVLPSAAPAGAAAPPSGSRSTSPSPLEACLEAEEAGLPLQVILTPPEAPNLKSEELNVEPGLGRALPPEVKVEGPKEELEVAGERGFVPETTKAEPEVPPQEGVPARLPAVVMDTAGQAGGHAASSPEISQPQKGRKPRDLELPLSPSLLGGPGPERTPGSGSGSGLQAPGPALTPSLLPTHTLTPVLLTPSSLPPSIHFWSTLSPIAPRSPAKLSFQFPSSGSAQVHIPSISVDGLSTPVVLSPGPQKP
Method in brief: as §1

GABPA = molecular target: T3, GABPA (Homo sapiens, UniProt Q06546 1-454)
T3 sequence: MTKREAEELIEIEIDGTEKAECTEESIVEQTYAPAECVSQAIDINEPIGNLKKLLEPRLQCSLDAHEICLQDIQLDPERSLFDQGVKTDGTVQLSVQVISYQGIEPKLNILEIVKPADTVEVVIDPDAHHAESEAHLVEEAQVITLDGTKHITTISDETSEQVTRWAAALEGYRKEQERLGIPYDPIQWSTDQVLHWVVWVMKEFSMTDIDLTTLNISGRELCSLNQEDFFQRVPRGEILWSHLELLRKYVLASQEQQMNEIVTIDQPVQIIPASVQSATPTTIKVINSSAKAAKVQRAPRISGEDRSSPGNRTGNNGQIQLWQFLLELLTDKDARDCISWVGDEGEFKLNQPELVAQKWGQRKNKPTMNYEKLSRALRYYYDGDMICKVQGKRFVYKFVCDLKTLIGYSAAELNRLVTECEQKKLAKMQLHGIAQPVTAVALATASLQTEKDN
Method in brief: as §1

ERG = molecular target: T4, ERG (Homo sapiens, UniProt P11308 1-479)
T4 sequence: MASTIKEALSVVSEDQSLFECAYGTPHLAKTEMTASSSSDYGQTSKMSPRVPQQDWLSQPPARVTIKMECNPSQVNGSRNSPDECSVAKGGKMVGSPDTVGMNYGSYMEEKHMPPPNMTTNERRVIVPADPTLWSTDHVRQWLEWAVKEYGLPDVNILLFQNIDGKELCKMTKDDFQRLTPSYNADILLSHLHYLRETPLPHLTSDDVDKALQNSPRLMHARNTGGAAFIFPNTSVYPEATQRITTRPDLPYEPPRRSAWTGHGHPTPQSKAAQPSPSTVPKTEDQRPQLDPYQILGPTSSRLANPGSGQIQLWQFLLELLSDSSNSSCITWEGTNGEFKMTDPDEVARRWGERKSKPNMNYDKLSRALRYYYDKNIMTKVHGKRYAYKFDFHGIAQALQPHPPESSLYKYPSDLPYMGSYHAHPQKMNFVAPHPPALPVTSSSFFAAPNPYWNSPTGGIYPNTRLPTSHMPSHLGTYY
Method in brief: as §1

ELF1 = ELF1 (Homo sapiens, UniProt P32519 1-619)
Chain of ELF1 (P32519 whole entry): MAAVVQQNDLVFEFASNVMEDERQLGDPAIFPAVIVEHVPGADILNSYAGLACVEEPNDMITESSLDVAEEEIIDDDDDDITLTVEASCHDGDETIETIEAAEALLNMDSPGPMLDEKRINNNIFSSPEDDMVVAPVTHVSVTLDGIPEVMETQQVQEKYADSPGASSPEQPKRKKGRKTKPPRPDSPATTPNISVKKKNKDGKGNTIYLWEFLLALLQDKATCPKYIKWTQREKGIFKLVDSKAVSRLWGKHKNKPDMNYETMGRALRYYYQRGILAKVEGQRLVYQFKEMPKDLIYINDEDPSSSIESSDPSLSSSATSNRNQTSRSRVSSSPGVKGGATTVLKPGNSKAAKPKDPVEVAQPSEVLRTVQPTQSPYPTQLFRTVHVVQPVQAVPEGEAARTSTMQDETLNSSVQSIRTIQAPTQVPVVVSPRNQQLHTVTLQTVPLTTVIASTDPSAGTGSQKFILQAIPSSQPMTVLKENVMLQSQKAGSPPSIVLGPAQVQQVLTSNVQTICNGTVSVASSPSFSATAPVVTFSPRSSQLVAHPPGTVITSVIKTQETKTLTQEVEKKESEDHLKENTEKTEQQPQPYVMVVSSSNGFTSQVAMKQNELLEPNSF
Method in brief: as §1

EHF = molecular target: T5, EHF (Homo sapiens, UniProt Q9NZC4 1-300)
T5 sequence: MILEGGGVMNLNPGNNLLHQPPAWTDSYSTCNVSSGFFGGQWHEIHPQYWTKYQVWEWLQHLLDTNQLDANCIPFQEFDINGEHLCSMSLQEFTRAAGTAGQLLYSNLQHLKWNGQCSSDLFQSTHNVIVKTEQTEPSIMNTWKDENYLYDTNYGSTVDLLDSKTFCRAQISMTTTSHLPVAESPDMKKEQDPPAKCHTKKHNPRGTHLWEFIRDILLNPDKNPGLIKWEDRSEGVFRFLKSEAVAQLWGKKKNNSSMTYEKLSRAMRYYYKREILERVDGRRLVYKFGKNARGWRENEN
Method in brief: as §1

SPI1 = SPI1 (Homo sapiens, UniProt P17947 1-270)
Method in brief: as §1

SPIB = SPIB (Homo sapiens, UniProt Q01892 1-262)
Chain of SPIB (Q01892 whole entry): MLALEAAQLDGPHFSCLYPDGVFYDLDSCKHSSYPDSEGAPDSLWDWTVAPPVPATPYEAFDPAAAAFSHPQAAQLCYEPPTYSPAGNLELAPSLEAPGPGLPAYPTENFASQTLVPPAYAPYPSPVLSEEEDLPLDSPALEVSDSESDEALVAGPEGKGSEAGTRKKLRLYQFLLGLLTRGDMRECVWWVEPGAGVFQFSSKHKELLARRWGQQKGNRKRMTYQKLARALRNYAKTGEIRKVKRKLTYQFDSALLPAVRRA
Method in brief: as §1

ELK3 = molecular target: T6, ELK3 (Homo sapiens, UniProt P41970 1-407)
T6 sequence: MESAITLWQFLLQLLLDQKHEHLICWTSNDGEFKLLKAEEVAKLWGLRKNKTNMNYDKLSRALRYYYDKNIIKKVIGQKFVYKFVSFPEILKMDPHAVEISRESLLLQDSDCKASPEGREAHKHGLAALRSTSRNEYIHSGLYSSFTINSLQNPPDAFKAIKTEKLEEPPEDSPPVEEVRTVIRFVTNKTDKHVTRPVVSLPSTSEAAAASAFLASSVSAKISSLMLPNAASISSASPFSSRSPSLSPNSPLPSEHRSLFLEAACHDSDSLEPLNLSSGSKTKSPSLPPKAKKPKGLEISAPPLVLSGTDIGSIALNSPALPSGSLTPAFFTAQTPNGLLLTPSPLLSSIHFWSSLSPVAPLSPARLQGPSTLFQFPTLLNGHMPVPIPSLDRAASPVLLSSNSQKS
Method in brief: as §1

TTGAAC
binding signal (FLI1): 1.13 fold enrichment (6-mer frequency, TF over GST control)
binding signal (ELK1): 1.1 fold enrichment (6-mer frequency, TF over GST control)
binding signal (GABPA): 1.08 fold enrichment (6-mer frequency, TF over GST control)
binding signal (ERG): 1.01 fold enrichment (6-mer frequency, TF over GST control)
binding signal (ELF1): 1.15 fold enrichment (6-mer frequency, TF over GST control)
binding signal (EHF): 1.11 fold enrichment (6-mer frequency, TF over GST control)
binding signal (SPI1): 1.04 fold enrichment (6-mer frequency, TF over GST control)
binding signal (SPIB): 1.12 fold enrichment (6-mer frequency, TF over GST control)
binding signal (ELK3): 1.12 fold enrichment (6-mer frequency, TF over GST control)

CCTTGT
binding signal (FLI1): 1.33 fold enrichment (6-mer frequency, TF over GST control)
binding signal (ELK1): 1.29 fold enrichment (6-mer frequency, TF over GST control)
binding signal (GABPA): 1.25 fold enrichment (6-mer frequency, TF over GST control)
binding signal (ERG): 1.37 fold enrichment (6-mer frequency, TF over GST control)
binding signal (ELF1): 1.23 fold enrichment (6-mer frequency, TF over GST control)
binding signal (EHF): 1.24 fold enrichment (6-mer frequency, TF over GST control)
binding signal (SPI1): 1.25 fold enrichment (6-mer frequency, TF over GST control)
binding signal (SPIB): 1.28 fold enrichment (6-mer frequency, TF over GST control)
binding signal (ELK3): 1.18 fold enrichment (6-mer frequency, TF over GST control)

TTTGTC
binding signal (FLI1): 1.35 fold enrichment (6-mer frequency, TF over GST control)
binding signal (ELK1): 1.21 fold enrichment (6-mer frequency, TF over GST control)
binding signal (GABPA): 1.19 fold enrichment (6-mer frequency, TF over GST control)
binding signal (ERG): 1.19 fold enrichment (6-mer frequency, TF over GST control)
binding signal (ELF1): 1.26 fold enrichment (6-mer frequency, TF over GST control)
binding signal (EHF): 1.24 fold enrichment (6-mer frequency, TF over GST control)
binding signal (SPI1): 1.23 fold enrichment (6-mer frequency, TF over GST control)
binding signal (SPIB): 1.16 fold enrichment (6-mer frequency, TF over GST control)
binding signal (ELK3): 1.18 fold enrichment (6-mer frequency, TF over GST control)

ACCCGC
binding signal (FLI1): 1.27 fold enrichment (6-mer frequency, TF over GST control)
binding signal (ELK1): 1.29 fold enrichment (6-mer frequency, TF over GST control)
binding signal (GABPA): 1.35 fold enrichment (6-mer frequency, TF over GST control)
binding signal (ERG): 1.21 fold enrichment (6-mer frequency, TF over GST control)
binding signal (ELF1): 1.33 fold enrichment (6-mer frequency, TF over GST control)
binding signal (EHF): 1.2 fold enrichment (6-mer frequency, TF over GST control)
binding signal (SPI1): 1.32 fold enrichment (6-mer frequency, TF over GST control)
binding signal (SPIB): 1.27 fold enrichment (6-mer frequency, TF over GST control)
binding signal (ELK3): 1.32 fold enrichment (6-mer frequency, TF over GST control)

CGACGT
binding signal (FLI1): 1.23 fold enrichment (6-mer frequency, TF over GST control)
binding signal (ELK1): 1.09 fold enrichment (6-mer frequency, TF over GST control)
binding signal (GABPA): 1.22 fold enrichment (6-mer frequency, TF over GST control)
binding signal (ERG): 1.06 fold enrichment (6-mer frequency, TF over GST control)
binding signal (ELF1): 1.11 fold enrichment (6-mer frequency, TF over GST control)
binding signal (EHF): 1.14 fold enrichment (6-mer frequency, TF over GST control)
binding signal (SPI1): 1.08 fold enrichment (6-mer frequency, TF over GST control)
binding signal (SPIB): 1 fold enrichment (6-mer frequency, TF over GST control)
binding signal (ELK3): 1.07 fold enrichment (6-mer frequency, TF over GST control)

CTGACA
binding signal (FLI1): 1.19 fold enrichment (6-mer frequency, TF over GST control)
binding signal (ELK1): 1.18 fold enrichment (6-mer frequency, TF over GST control)
binding signal (GABPA): 1.2 fold enrichment (6-mer frequency, TF over GST control)
binding signal (ERG): 1.22 fold enrichment (6-mer frequency, TF over GST control)
binding signal (ELF1): 1.27 fold enrichment (6-mer frequency, TF over GST control)
binding signal (EHF): 1.32 fold enrichment (6-mer frequency, TF over GST control)
binding signal (SPI1): 1.26 fold enrichment (6-mer frequency, TF over GST control)
binding signal (SPIB): 1.17 fold enrichment (6-mer frequency, TF over GST control)
binding signal (ELK3): 1.24 fold enrichment (6-mer frequency, TF over GST control)

AACCAC
binding signal (FLI1): 1.18 fold enrichment (6-mer frequency, TF over GST control)
binding signal (ELK1): 1.19 fold enrichment (6-mer frequency, TF over GST control)
binding signal (GABPA): 1.17 fold enrichment (6-mer frequency, TF over GST control)
binding signal (ERG): 1.15 fold enrichment (6-mer frequency, TF over GST control)
binding signal (ELF1): 1.25 fold enrichment (6-mer frequency, TF over GST control)
binding signal (EHF): 1.16 fold enrichment (6-mer frequency, TF over GST control)
binding signal (SPI1): 1.12 fold enrichment (6-mer frequency, TF over GST control)
binding signal (SPIB): 1.19 fold enrichment (6-mer frequency, TF over GST control)
binding signal (ELK3): 1.29 fold enrichment (6-mer frequency, TF over GST control)

TTTGGG
binding signal (FLI1): 1.27 fold enrichment (6-mer frequency, TF over GST control)
binding signal (ELK1): 1.34 fold enrichment (6-mer frequency, TF over GST control)
binding signal (GABPA): 1.37 fold enrichment (6-mer frequency, TF over GST control)
binding signal (ERG): 1.25 fold enrichment (6-mer frequency, TF over GST control)
binding signal (ELF1): 1.25 fold enrichment (6-mer frequency, TF over GST control)
binding signal (EHF): 1.28 fold enrichment (6-mer frequency, TF over GST control)
binding signal (SPI1): 1.4 fold enrichment (6-mer frequency, TF over GST control)
binding signal (SPIB): 1.18 fold enrichment (6-mer frequency, TF over GST control)
binding signal (ELK3): 1.29 fold enrichment (6-mer frequency, TF over GST control)
